mHTT-CaM PPI inh – mutant huntingtin-calmodulin interaction inhibitors – biochemical, AlphaScreen, primary screen; actives 3.6% (n = 190,000); AlphaScreen His-mHTT/GST-CaM binding, luminescence; AID 1671202, 2021; P42858; inhibition, % at 15 µM;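 also: 0% = both proteins with DMSO and 100% = one protein alone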
Pf apPOL block – Pf-apPOL inhibitors, biochemical, fluorescence | Plasmodium falciparum apicoplast DNA polymerase (apPOL) | Recombinant Pf-apPOL, molecular beacon fluorescence, 1.5 h | inhibition, % at 10 µM | actives 0.25% (n = 210,000) | AID 1794808, 2022
* hit, by the source's call; i = inactive; · = not tested or not shown; + = active, no number; ! = not confirmed by another sample. Only some compounds are listed: those with a hit (about 3.6% of all), similar ones and a draw of the others. Rule as the data show it: active = inhibition above about 50%; inactive = the rest.

SMILES	mHTT-CaM PPI inh	Pf apPOL block
CCOc1cc(/C=C2/C=C(c3ccc(C)cc3)OC2=O)ccc1O	55*	8
CN(C(=O)c1nn2c(c1Cl)NC(c1cccs1)CC2C(F)(F)F)C1CCCCC1 (centres undefined)	77*	4
CCOC(=O)C(=O)N1CCN(c2ncnc3c2nnn3C)CC1	-14	-3
CC(C)(C)N=C1Nc2ccccc2NC12CCCN(C(=O)COc1ccc(F)c(F)c1)C2 (centres undefined)	100*	8
CSc1nnc(SCCn2c([N+](=O)[O-])cnc2C)s1	-2	4
COc1nn(C)cc1C(=O)Nc1nnc(-c2ccco2)o1	-5	0
Cc1ccc(Cn2c(=O)cc(C(=O)NCc3ccccc3Cl)c3ccccc32)cc1	78*	12
CC(C)(C)c1ccc(NC(=O)N2CCCN(c3nccc(C(F)(F)F)n3)CC2)cc1	·	0
CCN1c2cc(C)ccc2-n2cccc2C12CCN(C(=O)NCc1ccco1)CC2	84*	-4
COc1ccc(N2CCC(CNS(=O)(=O)c3cccc(Cl)c3)C2)cc1 (centres undefined)	84*	2
COCC(=O)N1CCc2c(c(C(=O)NCc3ccc(Cl)cc3)nn2C)C1	18	-1
CCN1c2cc(C)ccc2-n2cccc2C12CCN(C(=O)Nc1cc(F)ccc1F)CC2	51*	1
CCN(C(=O)c1ccc2c(c1)N(S(C)(=O)=O)CC2)c1cccc(C)c1	4	2
COc1cc2c(cc1OC)CN(C(=O)C(c1ccccc1)n1cccc1)CC2 (centres undefined)	65*	6
O=[N+]([O-])c1cccc(C2CC(c3ccccc3F)n3c(nc4ccccc43)N2)c1 (centres undefined)	14	2
CCC(=O)N1CCc2sc(S(=O)(=O)Nc3ccccc3)cc2C1	9	0
Cc1ccc(C2=NNC(C)(C3(C)NN=C(c4ccc(C)cc4)S3)S2)cc1 (centres undefined)	41	·
O=C(NC1CC2CC1CN2C(=O)c1cccc(Cl)c1)c1ccccc1 (centres undefined)	9	-1
CN(CC(=O)Nc1cccc(F)c1)S(=O)(=O)c1ccc2[nH]c3c(c2c1)CCCC3	42	-1
COc1cc2c(cc1OC)C1C(C(=O)NCc3ccccn3)c3ccccc3C(=O)N1CC2 (centres undefined)	-7	-6
N#Cc1c(N=Cc2cc(Br)ccc2O)sc2c1CCC2	25	5
CCCCN(CC)S(=O)(=O)c1ccc(C(=O)Nc2nnc(CC)o2)cc1	24	-2
O=C(O)COc1ccc(CS(=O)(=O)Cc2ccc(OCC(=O)O)cc2)cc1	-1	1
Cc1ccc(NC(=O)Cn2c(=O)n(-c3ccccc3)c3ncccc32)cc1C	-4	3
CC(=O)c1ccc2c(c1)C1C=CCC1C(c1ccccc1Cl)N2 (centres undefined)	40	3
SMILES	mHTT-CaM PPI inh	Pf apPOL block
O=C1C(=Cc2ccc3c(c2)OCO3)Oc2c1ccc1c2CN(Cc2cccnc2)CO1	25	-168
CCN(CC)C(C)CN1c2ccccc2Sc2ccccc21 (centres undefined)	·	-3
Cc1c(Cl)cccc1N1C=C(C#N)S(=O)(=O)c2ccccc21	-4	-1
O=C(c1ccccc1O)N1N=C(c2ccc(Cl)cc2)CC1(O)C(F)(F)F (centres undefined)	59*	-1
Cc1cc(C)c2c3c([nH]c2c1)CCC(NC(=O)C1CCCC1)C3 (centres undefined)	36	2
CC(C)(C)NCCOc1ccc(Cl)c(Cl)c1	0	2
COc1ccccc1NC(=O)c1ccccc1[N+](=O)[O-]	5	-16
O=C(CC1CCCCC1)N1CCN(c2nnc3c(Cl)cccn23)CC1	60*	-10
Nc1ccc(CCc2nc3ccc(N)cc3[nH]2)cc1	4	-10
CCN(CC)c1ccc(NC(=O)c2ccc(OC)cc2OC)cc1	67*	0
CC(NC(=O)CC1Sc2ccccc2NC1=O)C(C)(C)C (centres undefined)	-12	2
NS(=O)(=O)c1ccc(N2CCOCC2)c([N+](=O)[O-])c1	·	-12
CN(C)C(CNC(=O)c1cccc(C(F)(F)F)c1)c1ccsc1 (centres undefined)	-10	5
Cc1ccc(OCC(=O)Nc2ccc(F)cc2)cc1	-12	2
CN(Cc1ccccc1)C(=O)C1CC(=O)N(CCc2c[nH]c3ccc(Cl)cc23)C1 (centres undefined)	62*	5
Cc1cccc(CNC(=O)c2cc(NC(=O)C(C)C)cc3nc(C)ccc23)c1	21	-1
Cc1cc(C)cc(N2CCN(C(=O)CC(C)(C)C)C(C)C2=O)c1 (centres undefined)	4	0
CC(=O)Nc1cccnc1-c1ccc(C(=O)Nc2ccc(C(C)C)cc2)cc1	24	1
O=C1C(=Cc2ccc3ccccc3n2)Oc2cc(O)ccc21	2	1
Cc1ccccc1NCN1C(=O)S/C(=C\c2ccccc2)C1=O	53*	0
CSc1ccc(C(Nc2ccccn2)c2ccc3cccnc3c2O)cc1 (centres undefined)	99*	2
Cc1ccccc1NC1=CC(=NS(=O)(=O)c2ccc(F)cc2)c2ccccc2C1=O	96*	3
COCCN1C(=O)c2ccccc2C(C(=O)Nc2cc(C)ccn2)C1c1cn(C)c2ccccc12 (centres undefined)	54*	-3
Cc1cccc(CN2CCN(C3CCN(C(=O)Nc4cccc(C)c4C)CC3)C2=O)c1	26	-4
CCOc1ccc(/C=C2\N=C(c3cc(OC)c(OC)c(OC)c3)OC2=O)cc1	5	4
SMILES	mHTT-CaM PPI inh	Pf apPOL block
O=C1c2ccccc2C(=O)C1C1(C2C(=O)c3ccccc3C2=O)C(=O)Nc2ccccc21	14	-7
Cn1nc(C(=O)NCc2ccccc2)c2c1CCN(C(=O)C1CCCCC1)C2	85*	-9
O=C(CC1CCCCC1)NCCC1=CCCCC1	-6	-4
CCOC(=O)N1CCN(c2ncnc3c2cnn3-c2cc(Cl)ccc2C)CC1	-17	-7
O=C(c1ccoc1)N1CCCn2nc(-c3cccs3)cc2C1	-3	-6
CCCN1CCCc2cc(CCNC(=O)C(=O)Nc3cccc(SC)c3)ccc21	65*	-2
COc1cc(NS(=O)(=O)c2ccc(NC(=O)c3ccc(OC)c(OC)c3)cc2)nc(OC)n1	6	1
CCCN1CCC(NCc2ccccc2F)CC1	-4	-1
COc1ccc(C(Nc2cc(C)ccn2)c2ccc3ccc(C)nc3c2O)cc1OC (centres undefined)	96*	-55
CC=C(C)c1nc2c(Br)cc(Br)cc2c(=O)o1	·	0
CC1CCN(C(=O)c2ccc3c(c2)NC(=O)C2CCCCN32)CC1 (centres undefined)	-2	3
N#C/C(=C(/O)c1ccc(Br)cc1)c1nc2ccccc2s1	-5	-72
CC1CCCN(S(=O)(=O)c2ccc3[nH]c4c(c3c2)CCCC4)C1 (centres undefined)	63*	0
CCn1cc(Cl)c(C(=O)NCc2cccnc2OC)n1	-10	2
Cc1cc(N2CCCCC2)nc2ccc(NC(=O)/C=C/c3cccs3)cc12	33	-5
Cn1nc(NC(=O)c2ccc(F)cc2Cl)c2c1NC(=O)CC2c1ccco1 (centres undefined)	-10	-4
